Reference: PubChem BioAssay (Tox21)
Records with an inconclusive call do not appear. Values without a mark were called inactive. Calls of active or inactive are those of the source. Calls come from the whole dose curve.
% is set by controls: 0 for no effect and ±100 for the full control effect.

The compounds below were run against 5-hydroxytryptamine receptor 2A (Homo sapiens) (UniProt P28223) (assay: 5-hydroxytryptamine receptor 2A (HTR2A) small molecule antagonists, cell-based qHTS assay (AID 1963586; note: nearly all actives have a fitted effect of over 45% in size)). Conditions: HTR2A-CHO cells, DOI-induced calcium flux, fluorescence; series mostly up to 61.5 µM; activity, negative = inhibition: at the top concentration.
5-hydroxytryptamine receptor 2A (Homo sapiens), sequence (P28223 whole entry, looked up): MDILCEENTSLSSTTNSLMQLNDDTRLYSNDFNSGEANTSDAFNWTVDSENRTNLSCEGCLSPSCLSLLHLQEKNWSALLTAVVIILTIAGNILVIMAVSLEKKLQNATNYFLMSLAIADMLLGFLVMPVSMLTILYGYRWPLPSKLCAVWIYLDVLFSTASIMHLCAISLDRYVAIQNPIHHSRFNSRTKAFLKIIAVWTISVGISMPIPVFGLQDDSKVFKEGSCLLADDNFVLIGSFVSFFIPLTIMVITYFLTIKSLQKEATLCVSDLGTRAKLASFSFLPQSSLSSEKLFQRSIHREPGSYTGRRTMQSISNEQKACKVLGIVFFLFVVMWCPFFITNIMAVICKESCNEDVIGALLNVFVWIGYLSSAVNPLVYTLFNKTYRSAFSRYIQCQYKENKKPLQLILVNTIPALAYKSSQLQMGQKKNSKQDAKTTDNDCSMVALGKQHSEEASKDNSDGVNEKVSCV
Text: National Center for Advancing Translational Sciences [NCATS]
Division of Preclinical Innovation [DPI]
U.S. Environmental Protection Agency [EPA]
National Institutes of Environmental Health Sciences [NIEHS]
National Toxicology Program [NTP]
U.S. Food and Drug Administration [FDA]
The HTR2A receptor is a subtype of the 5-HT2 receptor that belongs to the serotonin receptor family and is a G protein-coupled receptor (GPCR). The HTR2A-CHO cell line stably expressing human 5-hydroxytryptamine receptor 2A (HTR2A) can be used for screening antagonists of interactions between 5-HT2 and its ligands. The HTR2A-CHO calcium flux assay is a homogeneous fluorescence-based assay for detecting the intracellular calcium level using FDSS kinetic plate reader system.
Tox21 Assay Protocol Summary:
HTR2A-CHO cells were dispensed at 2000 cells/3uL/well in 1536-well black-clear bottom plates using a Multidrop Dispenser. After the assay plates were incubated at a 37 C/5% CO2 incubator for 18 h, 3 uL of Dye Loading Buffer was transferred to the assay plate by a Flying Reagent Dispenser. The assay plates were incubated at 37 C for 1h. For antagonist mode, 23 nL of compounds dissolved in DMSO, positive controls or DMSO only was transferred to the assay plate by a pin tool. After 5 min incubation at room temperature, 1.5 uL of 4-Iodo-2,5-dimethoxy-alpha-methylbenzeneethanamine hydrochloride (DOI) at 4nM was added to each well. The fluorescence intensity in the plates was measured using FDSS 7000EX kinetic plate reader for 3 min at 1 sec intervals.
`CSc1nnc(C(C)(C)C)c(=O)[nH]1` was tested, and the “activity, negative = inhibition” value was 11.7%. With `O=C(O[C@@H](C(=O)O)[C@@H](OC(=O)c1ccccc1)C(=O)O)c1ccccc1` the “activity, negative = inhibition” value was 23.6%. In the case of `C1=Cc2ccccc2C1`, the “activity, negative = inhibition” value was 19.4%. With `CCCCCCCC(=O)[O-].CCCCCCCC(=O)[O-].[Zn+2]` the “activity, negative = inhibition” value was 23.1% [at 28.5 µM]. `C=CCOCC(O)CO` (stereo not given) was tested, and the “activity, negative = inhibition” value was -0.823%. `OCC#CCO` was tested, and the Potency was “inactive”. With `C/C=C/c1ccc(OC)c(OC)c1` the “activity, negative = inhibition” value was 2.58%. `CC(=O)N1CCN(c2ccc(O)cc2)CC1` was tested, and the “activity, negative = inhibition” value was 2.09% [at 28.5 µM]. In the case of `O=C(O)c1cc(O)c(O)c(O)c1`, the Potency was “inactive”. For `Cc1occc1S`, the “activity, negative = inhibition” value was -3.27%. `C(/C=C/C=C/Nc1ccccc1)=Nc1ccccc1` was tested, and the “activity, negative = inhibition” value was 11.1%. For `C[n+]1ccn(CCO)c1`, the “activity, negative = inhibition” value was 14.5%. `COC(=O)C1=C(C)NC(C)=C(C(=O)OCCN(C)Cc2ccccc2)C1c1cccc([N+](=O)[O-])c1` (stereo not given) was tested, and the Potency was “inactive”. For `CCCCOC(=O)C(=O)OCCCC`, the “activity, negative = inhibition” value was 17.9%. In the case of `CC(=O)c1ccc2ccccc2c1`, the “activity, negative = inhibition” value was -18.6%. For `C=C(C)C(=O)OCCCCCCOC(=O)C(=C)C`, the “activity, negative = inhibition” value was 4.34%. For `CCCCCCCCOC(=O)CCCCCCCCC(=O)OCCCCCCCC`, the “activity, negative = inhibition” value was 34.3%. `COc1ccc(C(=O)NCc2ccc(OCCN(C)C)cc2)cc1OC` was tested, and the “activity, negative = inhibition” value was 15% [at 28.5 µM]. For `CCCCCCCCCCCCCCCC(=O)NCCO`, the “activity, negative = inhibition” value was 21.7% [at 28.5 µM]. `Cc1cccnc1` was tested, and the Potency was “inactive”. With `C=C1CC/C=C(\C)CC[C@@H]2[C@@H]1CC2(C)C` the “activity, negative = inhibition” value was 0.513%. In the case of `CCCCCCCC/C=C\CCCCCCCC(N)=O`, the “activity, negative = inhibition” value was 75.8%. In the case of `CN(C)Cc1ccccc1O`, the “activity, negative = inhibition” value was 6.41%. In the case of `CCCCCCCN`, the “activity, negative = inhibition” value was 1.61%. With `Cc1cc(C)cc(OCC2CNC(=O)O2)c1` (stereo not given) the “activity, negative = inhibition” value was 5.18% [at 28.5 µM]. `C1COCCO1` was tested, and the “activity, negative = inhibition” value was 13.9%. In the case of `CCCCCCCCCCCCCCCCC`, the “activity, negative = inhibition” value was -20.4%. In the case of `COc1cc(C(=S)N2CCOCC2)ccc1O`, the “activity, negative = inhibition” value was -4.06% [at 28.5 µM]. For `NCCC(O)(P(=O)(O)O)P(=O)(O)O`, the “activity, negative = inhibition” value was 0.758% [at 28.5 µM]. In the case of `CC(C)Nc1ccccc1`, the “activity, negative = inhibition” value was -12.5%. In the case of `Cc1cc(C)cc(O)c1`, the Potency was “inactive”. In the case of `CO[Si](CCCOCC1CO1)(OC)OC` (stereo not given), the Potency was “inactive”. With `Cc1ccc(N=Nc2c(O)ccc3ccccc23)c(C)c1` the “activity, negative = inhibition” value was 12.7% [at 28.5 µM]. With `CCC(=O)c1ccc(O)cc1` the “activity, negative = inhibition” value was 55.2% [at 28.5 µM]. `CC(=O)c1ccc2c(c1)CCCC2` was tested, and the “activity, negative = inhibition” value was 0.67%. With `Cc1occc1SSc1ccoc1C` the “activity, negative = inhibition” value was -6.75%. For `CN(C)N=Nc1ccccc1`, the “activity, negative = inhibition” value was -3.97%. With `CCCCc1ncc(/C=C(\Cc2cccs2)C(=O)O)n1Cc1ccc(C(=O)O)cc1` the “activity, negative = inhibition” value was 3.05% [at 28.5 µM]. With `O=C1CCCCCCCCCCCCCCCO1` the “activity, negative = inhibition” value was 7.73%. `O=C(c1ccccc1)c1ccccc1O` was tested, and the Potency was “inactive”.
